Results reported in ChEMBL document CHEMBL1961873, “Compounds: GSK PKIS; Assays: Nanosyn kinase panel” (2012).
Several values for one entry are separate records, joined by “and”; a condition that tells them apart may be missing. Equal entries are not always repeated.

How the values were obtained:
[1] = biological target: T1, Inhibitor of nuclear factor kappa-B kinase subunit epsilon (Homo sapiens) (UniProt Q14164); settings: at 1 µM;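 note: reported values are averaged percent inhibition figures against human IKKε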
T1 sequence (whole entry): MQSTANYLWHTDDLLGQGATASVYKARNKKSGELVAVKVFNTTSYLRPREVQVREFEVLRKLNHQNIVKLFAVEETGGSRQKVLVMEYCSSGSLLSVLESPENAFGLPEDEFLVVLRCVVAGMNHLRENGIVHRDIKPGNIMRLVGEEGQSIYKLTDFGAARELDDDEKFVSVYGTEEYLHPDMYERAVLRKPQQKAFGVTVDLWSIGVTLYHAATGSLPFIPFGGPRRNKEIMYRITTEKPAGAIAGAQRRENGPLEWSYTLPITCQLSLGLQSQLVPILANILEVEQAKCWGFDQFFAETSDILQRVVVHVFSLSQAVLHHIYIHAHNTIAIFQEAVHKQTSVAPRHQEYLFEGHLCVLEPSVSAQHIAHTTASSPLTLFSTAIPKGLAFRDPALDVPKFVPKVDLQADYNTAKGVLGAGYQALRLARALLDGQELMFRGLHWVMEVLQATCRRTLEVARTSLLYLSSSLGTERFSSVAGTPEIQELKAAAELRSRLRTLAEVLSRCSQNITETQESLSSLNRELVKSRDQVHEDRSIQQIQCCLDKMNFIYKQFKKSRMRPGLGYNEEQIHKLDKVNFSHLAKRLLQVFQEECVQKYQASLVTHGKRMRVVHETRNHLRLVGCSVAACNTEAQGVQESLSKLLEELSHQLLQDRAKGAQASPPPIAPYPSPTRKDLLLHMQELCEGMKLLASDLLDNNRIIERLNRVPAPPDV

[2] = biological target: T2, Serine/threonine-protein kinase Nek1 (Homo sapiens) (UniProt Q96PY6); settings: at 0.1 µM
T2 sequence (whole entry): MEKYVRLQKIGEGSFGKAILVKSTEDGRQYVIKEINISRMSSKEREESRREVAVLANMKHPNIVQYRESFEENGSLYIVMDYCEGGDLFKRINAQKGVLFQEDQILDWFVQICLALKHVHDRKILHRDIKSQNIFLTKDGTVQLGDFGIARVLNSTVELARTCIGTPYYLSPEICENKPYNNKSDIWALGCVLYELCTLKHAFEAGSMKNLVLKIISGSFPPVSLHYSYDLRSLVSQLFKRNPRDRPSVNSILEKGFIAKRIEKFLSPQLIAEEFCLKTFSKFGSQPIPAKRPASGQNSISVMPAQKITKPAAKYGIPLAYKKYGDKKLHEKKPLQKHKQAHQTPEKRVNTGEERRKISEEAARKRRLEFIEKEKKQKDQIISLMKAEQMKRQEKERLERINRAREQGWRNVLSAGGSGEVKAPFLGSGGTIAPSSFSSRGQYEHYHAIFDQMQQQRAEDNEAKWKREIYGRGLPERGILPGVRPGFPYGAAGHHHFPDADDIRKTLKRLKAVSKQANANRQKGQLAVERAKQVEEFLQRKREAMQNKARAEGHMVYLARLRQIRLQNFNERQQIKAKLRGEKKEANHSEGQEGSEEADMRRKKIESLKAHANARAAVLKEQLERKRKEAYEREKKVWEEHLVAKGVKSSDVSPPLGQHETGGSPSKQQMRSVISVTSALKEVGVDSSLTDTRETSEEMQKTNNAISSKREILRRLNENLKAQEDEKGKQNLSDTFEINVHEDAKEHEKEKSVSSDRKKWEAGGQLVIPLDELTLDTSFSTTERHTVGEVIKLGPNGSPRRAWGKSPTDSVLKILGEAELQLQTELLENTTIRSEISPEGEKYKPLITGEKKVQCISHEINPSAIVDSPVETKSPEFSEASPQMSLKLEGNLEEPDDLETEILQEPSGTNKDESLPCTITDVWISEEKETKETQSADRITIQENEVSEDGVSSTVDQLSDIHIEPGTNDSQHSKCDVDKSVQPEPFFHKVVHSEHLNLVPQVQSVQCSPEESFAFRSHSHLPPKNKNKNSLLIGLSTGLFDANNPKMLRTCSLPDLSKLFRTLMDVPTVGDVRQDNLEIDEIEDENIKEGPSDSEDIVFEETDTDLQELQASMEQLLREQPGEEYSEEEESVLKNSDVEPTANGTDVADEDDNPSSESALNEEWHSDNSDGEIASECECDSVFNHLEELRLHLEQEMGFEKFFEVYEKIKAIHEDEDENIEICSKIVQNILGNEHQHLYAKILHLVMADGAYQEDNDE

[3] = biological target: T2, Serine/threonine-protein kinase Nek1 (Homo sapiens); settings: at 1 µM
[4] = biological target: T3, Serine/threonine-protein kinase Nek2 (Homo sapiens) (UniProt P51955); settings: at 0.1 µM
T3 sequence (whole entry): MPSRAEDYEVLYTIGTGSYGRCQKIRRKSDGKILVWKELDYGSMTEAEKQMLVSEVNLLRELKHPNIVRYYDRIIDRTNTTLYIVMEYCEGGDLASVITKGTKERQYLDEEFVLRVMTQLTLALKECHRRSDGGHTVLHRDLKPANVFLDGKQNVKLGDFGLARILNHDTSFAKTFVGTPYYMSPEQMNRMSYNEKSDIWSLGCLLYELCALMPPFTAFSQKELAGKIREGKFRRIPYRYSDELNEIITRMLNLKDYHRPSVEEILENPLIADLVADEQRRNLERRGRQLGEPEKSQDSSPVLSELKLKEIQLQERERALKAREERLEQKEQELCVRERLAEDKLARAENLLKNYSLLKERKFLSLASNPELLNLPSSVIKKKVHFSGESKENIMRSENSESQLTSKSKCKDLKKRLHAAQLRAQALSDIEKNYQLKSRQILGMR

[5] = biological target: T3, Serine/threonine-protein kinase Nek2 (Homo sapiens); settings: at 1 µM
[6] = biological target: Serine/threonine-protein kinase Nek6 (Homo sapiens) (UniProt Q9HC98); settings: at 0.1 µM
Sequence of Serine/threonine-protein kinase Nek6 (Homo sapiens) (Q9HC98 whole entry): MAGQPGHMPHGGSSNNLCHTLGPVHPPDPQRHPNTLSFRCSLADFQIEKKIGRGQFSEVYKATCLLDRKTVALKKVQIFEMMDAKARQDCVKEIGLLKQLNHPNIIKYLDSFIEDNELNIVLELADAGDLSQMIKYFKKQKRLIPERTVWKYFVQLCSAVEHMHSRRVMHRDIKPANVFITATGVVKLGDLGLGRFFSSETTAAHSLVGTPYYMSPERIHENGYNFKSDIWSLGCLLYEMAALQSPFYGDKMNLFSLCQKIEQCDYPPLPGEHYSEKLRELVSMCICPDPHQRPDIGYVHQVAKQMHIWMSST

[7] = biological target: Serine/threonine-protein kinase Nek6 (Homo sapiens) (UniProt Q9HC98); settings: at 1 µM
[8] = biological target: Serine/threonine-protein kinase Nek7 (Homo sapiens) (UniProt Q8TDX7); settings: at 0.1 µM
Sequence of Serine/threonine-protein kinase Nek7 (Homo sapiens) (Q8TDX7 whole entry, looked up): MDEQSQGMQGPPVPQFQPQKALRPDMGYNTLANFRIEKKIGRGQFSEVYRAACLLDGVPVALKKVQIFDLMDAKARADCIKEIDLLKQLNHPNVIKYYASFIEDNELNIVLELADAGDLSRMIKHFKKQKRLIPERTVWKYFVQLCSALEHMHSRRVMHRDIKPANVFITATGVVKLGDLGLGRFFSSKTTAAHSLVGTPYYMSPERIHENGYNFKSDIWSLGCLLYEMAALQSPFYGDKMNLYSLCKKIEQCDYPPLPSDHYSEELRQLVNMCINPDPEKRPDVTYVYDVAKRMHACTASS

[9] = biological target: Serine/threonine-protein kinase Nek7 (Homo sapiens) (UniProt Q8TDX7); settings: at 1 µM
[10] = biological target: T4, Serine/threonine-protein kinase Nek9 (Homo sapiens) (UniProt Q8TD19); settings: at 0.1 µM
T4 sequence (whole entry): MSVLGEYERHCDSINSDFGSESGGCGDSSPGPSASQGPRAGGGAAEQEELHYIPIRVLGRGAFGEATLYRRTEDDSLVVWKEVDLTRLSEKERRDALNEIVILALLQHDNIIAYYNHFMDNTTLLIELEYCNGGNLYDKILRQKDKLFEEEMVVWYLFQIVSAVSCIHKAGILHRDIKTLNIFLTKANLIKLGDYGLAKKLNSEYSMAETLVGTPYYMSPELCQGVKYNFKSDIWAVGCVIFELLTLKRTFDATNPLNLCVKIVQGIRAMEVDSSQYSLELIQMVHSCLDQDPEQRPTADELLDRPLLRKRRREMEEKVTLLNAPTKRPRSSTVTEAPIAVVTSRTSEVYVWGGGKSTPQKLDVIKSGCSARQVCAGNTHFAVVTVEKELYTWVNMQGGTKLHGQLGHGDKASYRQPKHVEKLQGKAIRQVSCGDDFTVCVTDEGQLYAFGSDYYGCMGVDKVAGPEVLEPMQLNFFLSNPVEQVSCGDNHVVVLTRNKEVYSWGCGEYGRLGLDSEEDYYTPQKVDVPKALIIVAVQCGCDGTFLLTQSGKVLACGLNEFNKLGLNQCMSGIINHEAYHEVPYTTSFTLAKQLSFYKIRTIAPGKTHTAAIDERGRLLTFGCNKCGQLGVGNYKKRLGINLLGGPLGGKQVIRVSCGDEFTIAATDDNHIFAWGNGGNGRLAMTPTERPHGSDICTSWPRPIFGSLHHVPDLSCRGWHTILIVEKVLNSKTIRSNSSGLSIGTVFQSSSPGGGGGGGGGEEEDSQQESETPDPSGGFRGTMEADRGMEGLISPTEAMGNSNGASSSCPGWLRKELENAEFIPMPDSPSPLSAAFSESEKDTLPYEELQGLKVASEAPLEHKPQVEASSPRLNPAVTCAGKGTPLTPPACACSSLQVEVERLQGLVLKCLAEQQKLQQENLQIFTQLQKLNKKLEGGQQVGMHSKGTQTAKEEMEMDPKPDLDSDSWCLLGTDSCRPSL

[11] = biological target: T4, Serine/threonine-protein kinase Nek9 (Homo sapiens); settings: at 1 µM
[12] = biological target: Serine/threonine-protein kinase PLK1 (Homo sapiens) (UniProt P53350); settings: at 0.1 µM
Sequence of Serine/threonine-protein kinase PLK1 (Homo sapiens) (P53350 whole entry): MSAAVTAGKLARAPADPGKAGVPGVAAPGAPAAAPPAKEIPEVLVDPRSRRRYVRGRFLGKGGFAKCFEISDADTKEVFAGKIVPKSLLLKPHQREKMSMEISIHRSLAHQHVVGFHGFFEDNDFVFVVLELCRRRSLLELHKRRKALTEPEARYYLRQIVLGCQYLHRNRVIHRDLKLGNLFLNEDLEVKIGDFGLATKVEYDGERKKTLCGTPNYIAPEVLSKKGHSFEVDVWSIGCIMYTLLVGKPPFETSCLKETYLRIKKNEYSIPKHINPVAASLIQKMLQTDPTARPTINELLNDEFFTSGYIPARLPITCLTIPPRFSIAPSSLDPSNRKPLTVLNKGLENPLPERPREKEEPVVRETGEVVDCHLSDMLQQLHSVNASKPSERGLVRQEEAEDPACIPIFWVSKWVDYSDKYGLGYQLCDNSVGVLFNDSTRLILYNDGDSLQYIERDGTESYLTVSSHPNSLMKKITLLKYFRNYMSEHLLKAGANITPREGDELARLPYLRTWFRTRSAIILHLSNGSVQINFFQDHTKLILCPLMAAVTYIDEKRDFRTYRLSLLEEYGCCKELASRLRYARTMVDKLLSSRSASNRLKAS

[13] = biological target: Serine/threonine-protein kinase PLK1 (Homo sapiens) (UniProt P53350); settings: at 1 µM
[14] = biological target: T5, Dual specificity protein kinase TTK (Homo sapiens) (UniProt P33981); settings: at 0.1 µM
T5 sequence (whole entry): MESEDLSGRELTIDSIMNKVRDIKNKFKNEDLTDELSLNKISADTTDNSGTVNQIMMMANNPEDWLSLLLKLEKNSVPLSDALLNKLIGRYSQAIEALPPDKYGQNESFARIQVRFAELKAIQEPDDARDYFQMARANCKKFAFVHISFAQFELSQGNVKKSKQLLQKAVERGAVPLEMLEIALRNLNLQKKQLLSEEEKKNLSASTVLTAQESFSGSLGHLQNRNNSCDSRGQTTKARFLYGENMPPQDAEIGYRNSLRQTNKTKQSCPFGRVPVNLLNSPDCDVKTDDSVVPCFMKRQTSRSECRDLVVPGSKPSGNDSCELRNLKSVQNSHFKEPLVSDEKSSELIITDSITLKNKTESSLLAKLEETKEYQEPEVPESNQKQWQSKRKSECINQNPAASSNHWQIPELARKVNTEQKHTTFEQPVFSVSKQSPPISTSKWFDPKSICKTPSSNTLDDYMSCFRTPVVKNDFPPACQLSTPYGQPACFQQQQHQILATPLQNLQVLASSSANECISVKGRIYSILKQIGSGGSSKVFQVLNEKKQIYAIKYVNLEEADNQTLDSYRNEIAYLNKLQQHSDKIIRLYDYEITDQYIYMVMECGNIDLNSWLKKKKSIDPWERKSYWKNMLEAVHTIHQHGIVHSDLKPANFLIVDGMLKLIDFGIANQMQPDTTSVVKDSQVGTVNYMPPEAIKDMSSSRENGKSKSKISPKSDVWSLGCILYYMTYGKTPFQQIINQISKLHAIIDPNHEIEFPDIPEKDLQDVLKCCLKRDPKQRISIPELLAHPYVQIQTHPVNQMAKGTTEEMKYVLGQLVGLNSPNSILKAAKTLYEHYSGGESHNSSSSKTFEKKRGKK

[15] = system: T6, Receptor-type tyrosine-protein kinase FLT3 (Homo sapiens), P36888 [D835Y]; settings: at 1 µM
T6 sequence (whole entry): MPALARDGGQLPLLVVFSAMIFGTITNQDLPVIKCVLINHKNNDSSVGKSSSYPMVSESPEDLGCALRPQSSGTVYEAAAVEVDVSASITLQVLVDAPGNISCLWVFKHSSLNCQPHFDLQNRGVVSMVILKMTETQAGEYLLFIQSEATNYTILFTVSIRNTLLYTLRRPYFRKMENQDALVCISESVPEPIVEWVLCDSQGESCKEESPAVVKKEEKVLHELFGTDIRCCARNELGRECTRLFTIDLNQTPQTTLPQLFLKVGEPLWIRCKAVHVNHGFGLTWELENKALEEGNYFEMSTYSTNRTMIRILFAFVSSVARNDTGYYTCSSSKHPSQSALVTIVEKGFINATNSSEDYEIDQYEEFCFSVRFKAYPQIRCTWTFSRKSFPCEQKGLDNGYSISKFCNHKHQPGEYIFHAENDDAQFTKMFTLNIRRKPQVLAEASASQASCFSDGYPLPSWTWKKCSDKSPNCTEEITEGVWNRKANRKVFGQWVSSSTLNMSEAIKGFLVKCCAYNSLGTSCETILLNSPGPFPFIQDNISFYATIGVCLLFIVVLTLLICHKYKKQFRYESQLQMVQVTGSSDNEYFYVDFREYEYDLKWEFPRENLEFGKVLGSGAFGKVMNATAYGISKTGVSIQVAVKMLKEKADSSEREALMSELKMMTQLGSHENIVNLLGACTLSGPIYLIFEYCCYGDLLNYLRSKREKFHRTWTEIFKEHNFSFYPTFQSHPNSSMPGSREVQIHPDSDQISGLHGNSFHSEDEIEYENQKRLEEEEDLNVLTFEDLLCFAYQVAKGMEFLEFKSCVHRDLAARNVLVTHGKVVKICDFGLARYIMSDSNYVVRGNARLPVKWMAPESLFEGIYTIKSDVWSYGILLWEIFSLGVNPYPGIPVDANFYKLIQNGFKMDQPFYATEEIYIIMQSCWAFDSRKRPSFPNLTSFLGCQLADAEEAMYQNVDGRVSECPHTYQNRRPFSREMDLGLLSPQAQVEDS

[16] = biological target: Vascular endothelial growth factor receptor 3 (Homo sapiens) (UniProt P35916); settings: at 0.1 µM
Sequence of Vascular endothelial growth factor receptor 3 (Homo sapiens) (P35916 whole entry): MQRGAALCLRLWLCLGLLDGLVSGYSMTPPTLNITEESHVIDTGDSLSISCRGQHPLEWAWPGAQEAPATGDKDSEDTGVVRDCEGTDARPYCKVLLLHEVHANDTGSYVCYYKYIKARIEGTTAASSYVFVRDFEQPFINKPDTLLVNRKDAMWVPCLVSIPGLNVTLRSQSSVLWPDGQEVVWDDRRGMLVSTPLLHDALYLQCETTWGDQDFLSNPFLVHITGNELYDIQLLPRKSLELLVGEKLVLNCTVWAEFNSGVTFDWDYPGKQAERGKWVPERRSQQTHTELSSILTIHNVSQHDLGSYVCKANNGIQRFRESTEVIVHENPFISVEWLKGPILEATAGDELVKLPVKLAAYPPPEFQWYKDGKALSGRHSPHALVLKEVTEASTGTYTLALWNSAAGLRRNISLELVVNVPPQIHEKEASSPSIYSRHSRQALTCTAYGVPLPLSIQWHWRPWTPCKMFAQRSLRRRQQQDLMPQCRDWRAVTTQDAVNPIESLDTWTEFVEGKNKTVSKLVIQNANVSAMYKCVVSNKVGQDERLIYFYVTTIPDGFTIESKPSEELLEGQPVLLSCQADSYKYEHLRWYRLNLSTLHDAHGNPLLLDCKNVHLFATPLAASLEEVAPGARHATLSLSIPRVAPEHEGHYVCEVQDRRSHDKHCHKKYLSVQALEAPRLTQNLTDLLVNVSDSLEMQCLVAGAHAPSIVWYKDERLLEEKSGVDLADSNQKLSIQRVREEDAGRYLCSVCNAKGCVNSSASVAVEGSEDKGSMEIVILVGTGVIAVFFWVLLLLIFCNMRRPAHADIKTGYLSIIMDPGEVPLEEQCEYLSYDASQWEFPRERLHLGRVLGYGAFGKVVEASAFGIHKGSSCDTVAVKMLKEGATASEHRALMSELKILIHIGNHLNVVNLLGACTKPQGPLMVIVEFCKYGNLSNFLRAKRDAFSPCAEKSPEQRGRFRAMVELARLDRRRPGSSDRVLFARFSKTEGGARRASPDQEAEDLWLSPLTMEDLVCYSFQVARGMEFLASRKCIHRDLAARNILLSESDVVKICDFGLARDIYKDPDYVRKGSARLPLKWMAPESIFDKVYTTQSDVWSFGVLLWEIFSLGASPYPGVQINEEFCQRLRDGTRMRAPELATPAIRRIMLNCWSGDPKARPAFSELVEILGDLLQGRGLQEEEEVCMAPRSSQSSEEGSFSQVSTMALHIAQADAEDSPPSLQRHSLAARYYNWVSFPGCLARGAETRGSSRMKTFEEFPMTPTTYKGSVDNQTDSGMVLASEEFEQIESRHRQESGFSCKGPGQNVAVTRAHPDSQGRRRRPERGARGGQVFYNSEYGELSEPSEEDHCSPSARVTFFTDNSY

[17] = biological target: Vascular endothelial growth factor receptor 3 (Homo sapiens) (UniProt P35916); settings: at 1 µM
[18] = biological target: Macrophage colony-stimulating factor 1 receptor (Homo sapiens) (UniProt P07333); settings: at 0.1 µM
Sequence of Macrophage colony-stimulating factor 1 receptor (Homo sapiens) (P07333 whole entry): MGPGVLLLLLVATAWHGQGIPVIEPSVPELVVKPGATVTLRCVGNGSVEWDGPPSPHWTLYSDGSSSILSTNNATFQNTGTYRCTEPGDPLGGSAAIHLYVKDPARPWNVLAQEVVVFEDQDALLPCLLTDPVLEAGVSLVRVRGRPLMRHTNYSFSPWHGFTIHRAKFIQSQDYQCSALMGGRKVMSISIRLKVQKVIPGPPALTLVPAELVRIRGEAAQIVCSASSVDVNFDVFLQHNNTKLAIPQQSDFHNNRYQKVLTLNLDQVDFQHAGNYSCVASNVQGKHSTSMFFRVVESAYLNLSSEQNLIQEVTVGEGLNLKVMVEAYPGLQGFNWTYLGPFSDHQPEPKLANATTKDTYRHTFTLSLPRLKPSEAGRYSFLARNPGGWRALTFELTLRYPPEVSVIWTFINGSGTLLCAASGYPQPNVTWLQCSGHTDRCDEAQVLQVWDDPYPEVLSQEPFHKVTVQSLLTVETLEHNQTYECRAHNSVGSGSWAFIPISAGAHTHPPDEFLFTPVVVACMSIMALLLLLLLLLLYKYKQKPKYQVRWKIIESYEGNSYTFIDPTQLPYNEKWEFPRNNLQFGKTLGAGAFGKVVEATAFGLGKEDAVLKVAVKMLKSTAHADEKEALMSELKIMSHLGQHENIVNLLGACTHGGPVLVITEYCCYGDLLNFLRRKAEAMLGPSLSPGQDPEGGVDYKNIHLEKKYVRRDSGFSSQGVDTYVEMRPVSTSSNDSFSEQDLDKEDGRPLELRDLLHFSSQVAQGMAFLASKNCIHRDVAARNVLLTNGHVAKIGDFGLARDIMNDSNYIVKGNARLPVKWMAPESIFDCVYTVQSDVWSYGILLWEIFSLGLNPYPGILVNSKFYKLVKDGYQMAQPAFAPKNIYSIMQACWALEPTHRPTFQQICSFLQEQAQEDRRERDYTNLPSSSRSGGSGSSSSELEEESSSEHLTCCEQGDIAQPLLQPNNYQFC

[19] = biological target: Macrophage colony-stimulating factor 1 receptor (Homo sapiens) (UniProt P07333); settings: at 1 µM
[20] = biological target: Tyrosine-protein kinase Fyn (Homo sapiens) (UniProt P06241); settings: at 0.1 µM
Sequence of Tyrosine-protein kinase Fyn (Homo sapiens) (P06241 2-537 limits assumed): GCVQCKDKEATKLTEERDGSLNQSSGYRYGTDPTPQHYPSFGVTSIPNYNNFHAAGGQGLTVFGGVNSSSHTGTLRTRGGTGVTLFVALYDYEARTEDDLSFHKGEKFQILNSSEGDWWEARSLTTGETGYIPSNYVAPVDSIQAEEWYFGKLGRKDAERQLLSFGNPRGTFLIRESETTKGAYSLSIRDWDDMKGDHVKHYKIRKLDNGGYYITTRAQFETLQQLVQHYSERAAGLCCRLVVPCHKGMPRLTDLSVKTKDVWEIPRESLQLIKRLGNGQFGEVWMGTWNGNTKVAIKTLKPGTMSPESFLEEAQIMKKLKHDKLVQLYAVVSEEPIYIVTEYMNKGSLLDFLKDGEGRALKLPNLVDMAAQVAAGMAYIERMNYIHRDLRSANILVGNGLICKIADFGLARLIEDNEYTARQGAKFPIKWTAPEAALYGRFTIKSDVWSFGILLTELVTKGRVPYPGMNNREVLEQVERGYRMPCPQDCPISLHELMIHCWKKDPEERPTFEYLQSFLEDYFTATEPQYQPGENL

Compound	inhibition [1]	inhibition [2]	inhibition [3]	inhibition [4]	inhibition [5]	inhibition [6]	inhibition [7]	inhibition [8]	inhibition [9]	inhibition [10]	inhibition [11]	inhibition [12]	inhibition [13]	inhibition [14]	inhibition [15]	inhibition [16]	inhibition [17]	inhibition [18]	inhibition [19]	inhibition [20]
CN1CCN(Cc2ccc(-c3cc4ncnc(Nc5ccc(OCc6cccc(F)c6)c(Cl)c5)c4s3)o2)CC1	4.6% and 4.24%	1.24% and 3.95%	2.68% and 4.85%	3.46% and 4.63%	2.94% and 4.7%	-1.83% and 5.78%	0.03% and 5.91%	2.08% and 6.06%	5.67% and 4.39%	-2.04% and 6.24%	5.83% and 18%	3.39% and 1.18%	2.38% and 4.14%	6.58% and 12.2%	-2.05% and 1.99%	2.97% and 4.96%	3.14% and 8.22%	3.64% and 7.74%	27.9% and 35.8%	2.24% and 2.04%
COc1cccc(Nc2nccc(-c3cnn4ncccc34)n2)c1	18.1%	3.3%	18.3%	4.5%	5.64%	3.79%	1.04%	-0.48%	4.19%	10.7%	26.1%	3.48%	21.3%	4.85%	52.3%	-0.16%	30.2%	50.4%	90.9%	1.46%
